The panel holds about 83,000 compounds, 20% with a hit somewhere; the sample as a whole holds those more often.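 A percent growth of 40 corresponds to 60% growth inhibition; 0 means no net growth; -100 means all cells died. Active threshold: below 10.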 Unmarked numbers belong to inactive results. The source made the active and inactive calls.

Common to all, as to assay: NCI-60 one-dose screen, 48 h (100 = growth as untreated, 0 = no growth, -100 = all killed)
One assay concerns DU-145 prostate. Particulars: 10 µM unless noted.
The test system of the next assay is MALME-3M melanoma. Particulars: 10 µM unless noted.
In the next assay the test system is MDA-MB-231 breast. Particulars: 10 µM unless noted.
A further assay concerns RXF 393 renal. Particulars: 10 µM unless noted.
Another assay has as its system SF-268 CNS. The settings on record: 10 µM unless noted.
Another assay deals with SF-295 CNS. Particulars: 10 µM unless noted.
Another assay deals with SF-539 CNS. The settings on record: 10 µM unless noted.
In another assay the test system is UACC-257 melanoma. The settings on record: 10 µM.
A further assay has as its system M14 melanoma. The settings on record: 10 µM unless noted.
The test system of the next assay is K-562 leukemia. The settings on record: 10 µM unless noted.

Consider `CS(=O)(=O)c1ccc2c(c1)c1c(n2C(=O)c2ccc(Cl)cc2)CCCC1`, for which the growth is 36% in the assay on DU-145 prostate; 43.7% in the assay on MALME-3M melanoma; 39.9% with MDA-MB-231 breast; -12.1% (active) with RXF 393 renal; 62.1% in the assay with SF-268 CNS; 22.5% in the assay with SF-295 CNS. Also, the growth was 1.96% (active) in the assay on SF-539 CNS, 56.8% with UACC-257 melanoma and 28.8% in the assay on M14 melanoma.

For the compound `C/C(=C(/c1ccc(O)cc1)c1ccc(OCCN2CCCCCC2)cc1)c1ccccc1`, the growth in the assay on DU-145 prostate was 74.3%; in the assay with MALME-3M melanoma it was 2.85% (active); in the assay with MDA-MB-231 breast, 43.1%; with RXF 393 renal, 26%; in the assay with SF-268 CNS, 71.3%; with SF-295 CNS it was 44%. The results for the growth in the assay with SF-539 CNS, in the assay on UACC-257 melanoma and in the assay with M14 melanoma were 10.7%, -27% (active) and -3.91% (active), respectively.

`CS(=O)c1nccc(-c2c(-c3ccc(F)c(OCCc4ccccc4)c3)nc3sccn23)n1` (configuration not stated): the growth in the assay on DU-145 prostate was 4.08% (active); in the assay with MALME-3M melanoma it was 87.5%; in the assay on MDA-MB-231 breast, 84.7%; in the assay with RXF 393 renal it was 98.5%; in the assay on SF-268 CNS, 101%; with SF-295 CNS, 101%. Moreover, the growth with SF-539 CNS is 95.9%; in the assay on UACC-257 melanoma, 28.5%; in the assay with M14 melanoma, 76%.

In the case of `Clc1ccccc1/C=C/c1nn2c(-c3ccncc3)nnc2s1`, the growth in the assay with DU-145 prostate is 103%; with MALME-3M melanoma, 100%; with MDA-MB-231 breast, 101%; in the assay with RXF 393 renal it was 109%; with SF-268 CNS, 98.7%; in the assay with SF-295 CNS it was 98%. Also, the figures for the growth with SF-539 CNS, in the assay with UACC-257 melanoma and in the assay with M14 melanoma were 98.3%, 121% and 85.7%, respectively.

Turning to `C=CCn1c(SCC(=O)Nc2cccc(C(=O)/C=C/c3ccc(Cl)cc3)c2)nc2ccccc2c1=O`, the growth with DU-145 prostate was 95.1%; in the assay on MALME-3M melanoma, 95.6%; in the assay with MDA-MB-231 breast, 81.3%; with RXF 393 renal, 87%; in the assay with SF-268 CNS it was 87.3%; with SF-295 CNS it was 94.7%. Further, the results for the growth with SF-539 CNS, in the assay with UACC-257 melanoma and in the assay on M14 melanoma were 85.9%, 102% and 87.8%, respectively.

Take `C=C1C(=O)O[C@@H]2C[C@@H](C)[C@H](OC)CC(=O)[C@](C)(OC(C)=O)C[C@H](OC(=O)/C(C)=C\C)[C@@H]12`: the growth in the assay with DU-145 prostate is 78.3%; in the assay on MALME-3M melanoma it was 40.2%; in the assay with MDA-MB-231 breast, 36.7%; with RXF 393 renal it was 58.7%; in the assay with SF-268 CNS it was 93.1%; in the assay with SF-295 CNS, 91.6%. For the same compound, the growth with SF-539 CNS was 71.4%; in the assay with UACC-257 melanoma it was 77.1%; with M14 melanoma, 88.8%.

As for `C=C(C)C(=O)O[C@H]1C[C@@]2(C)OC(=CC2=O)/C(C)=C\[C@H]2OC(=O)C(=C)[C@H]12`, the growth in the assay with DU-145 prostate is -3.72% (active); in the assay on MALME-3M melanoma, 6.62% (active); with MDA-MB-231 breast it was -33.3% (active); in the assay on RXF 393 renal it was -53.7% (active); in the assay on SF-268 CNS, 7.51% (active); with SF-295 CNS, 42.1%. Also, the growth is -54.6% (active) in the assay on SF-539 CNS, -26.3% (active) in the assay with UACC-257 melanoma and -37% (active) in the assay with M14 melanoma.

As to `C=CCn1c(SCC(=O)Nc2cccc(C(=O)/C=C/c3cccc([N+](=O)[O-])c3)c2)nc2ccccc2c1=O`, the growth was 94.1% in the assay with DU-145 prostate; 90.1% in the assay with MALME-3M melanoma; 90.1% with MDA-MB-231 breast; 84.6% with RXF 393 renal; 92.5% with SF-268 CNS; 93.5% with SF-295 CNS. Besides, the growth with SF-539 CNS is 96.7%; in the assay on UACC-257 melanoma, 99.3%; in the assay with M14 melanoma, 84.2%.

In the case of `C=C1C(=O)O[C@@H]2C[C@@H](C)CCC(=O)[C@](C)(OC(C)=O)C[C@H](OC(=O)/C(C)=C\C)[C@@H]12`, the growth in the assay on DU-145 prostate was 37.2%; in the assay on MALME-3M melanoma, 85.5%; in the assay with MDA-MB-231 breast, 50.4%; in the assay on RXF 393 renal it was 51.3%; in the assay on SF-268 CNS it was 96.1%; in the assay with SF-295 CNS it was 97.5%. Also, the values for the growth in the assay on SF-539 CNS, with UACC-257 melanoma and with M14 melanoma were 72.3%, 73.4% and 82.4%, respectively.

With `COc1ccc(-c2cc(-c3cccc4ccccc34)n3c(n2)nc2ccccc23)cc1`, the growth was 37.8% in the assay with DU-145 prostate; 37.2% with K-562 leukemia; 32.4% in the assay on MALME-3M melanoma; 78.2% with MDA-MB-231 breast; 46.6% in the assay on SF-268 CNS; 20.2% in the assay with SF-295 CNS. The growth in the assay with SF-539 CNS was 45.7%; in the assay on UACC-257 melanoma, 68.8%; in the assay with M14 melanoma, 52.1%.

In the case of `CCOC(=O)c1c(Nc2ccccc2)nn2c(-c3ccc(OC)c(OC)c3)ccnc12`, the growth with DU-145 prostate is 74.2%; in the assay with K-562 leukemia, 19.8%; in the assay on MALME-3M melanoma it was 76.2%; in the assay with MDA-MB-231 breast, 34.9%; in the assay with SF-268 CNS, 68.1%; in the assay on SF-295 CNS, 49%. In addition, the growth in the assay on SF-539 CNS was 60.2%; with UACC-257 melanoma it was 95.2%; in the assay on M14 melanoma it was 53.6%.

Consider `C=C(C)C(=O)O[C@H]1C[C@@]2(C)OC(=CC2=O)/C(CO)=C\[C@H]2OC(=O)C(=C)[C@H]12`, for which the growth in the assay with DU-145 prostate is -25.2% (active); in the assay with MALME-3M melanoma, -68.8% (active); in the assay with MDA-MB-231 breast, -54% (active); in the assay with RXF 393 renal, -67.6% (active); with SF-268 CNS it was -13.8% (active); in the assay on SF-295 CNS, 32.6%. In addition, the results for the growth with SF-539 CNS, with UACC-257 melanoma and in the assay with M14 melanoma were -82.9% (active), -34% (active) and -34% (active), respectively.

`O=C(Cn1cc(CN2C(=O)c3ccc([N+](=O)[O-])cc3C2=O)nn1)Nc1ccc(F)cc1Cl`: the growth with DU-145 prostate was 106%; in the assay on K-562 leukemia, 97.9%; with MALME-3M melanoma, 83.3%; with MDA-MB-231 breast it was 92.4%; in the assay with SF-268 CNS, 99.8%; in the assay on SF-295 CNS, 104%. Also, the growth in the assay with SF-539 CNS was 93.9%; in the assay on UACC-257 melanoma it was 97.8%; in the assay with M14 melanoma, 94.8%.

(Values after PubChem BioAssay (NCI).)
